SMILES strings stand for the structures.

For this assay, the system named is Vero E6 infected with SARS-CoV-2. Kind of assay: morphology score (similarity to uninfected cells); higher = more like uninfected cells. The conditions noted are these: 24 h.
With `CC/C=C(\C(=O)N[C@@H]1C(=O)N2C(C(=O)OCOC(=O)C(C)(C)C)=C(COC(N)=O)CS[C@H]12)c1csc(N)n1` [cefcapene-pivoxil] (10 µM), the morphology score was -0.175. Then `CC(C)(O)C(=O)N1CCN(c2ccc(C(F)(F)F)c(C3=C(c4c[nH]c5ccccc45)C(=O)NC3=O)c2)CC1` (0.833333 µM), with -0.201; and `CC1=C(CC(=O)O)c2cc(F)ccc2/C1=C\c1ccc([S+](C)[O-])cc1` (stereo not given) [sulindac] (10 µM), with 0.0804.

In the case of `COc1cc2c(cc1OC)-c1c/c(=N\c3c(C)cc(C)cc3C)n(C)c(=O)n1CC2` [trequinsin] (10 µM), the morphology score came to 0.541. Next, `Cc1noc(C)c1-c1ccc(-c2cc(C(N)=O)c(NC(N)=O)s2)c(O[C@H]2CCNC2)c1` (10 µM): 0.0267.

For `CCc1ccc(C(=O)C(C)CN2CCCCC2)cc1` (stereo not given) [eperisone] (10 µM), the morphology score was 0.374. On to `CNCc1cc(-c2ccccc2F)n(S(=O)(=O)c2cccnc2)c1` [vonoprazan] (10 µM), for which the morphology score amounted to 0.00653. Then `Cc1ccc(S(=O)(=O)Cc2nc(-c3ccc(C(=O)NCc4cccnc4)cc3)oc2C)cc1` (0.833333 µM), with -0.146; and `CC(C)[C@H](O)C(=O)N[C@@H](C)C(=O)N[C@@H]1C(=O)N(C)CCc2ccccc21` [semagacestat] (10 µM), with 0.0376; and `O=C1c2ccccc2CCC1CNCCc1ccc(O)cc1` (stereo not given) (10 µM), with 0.0149. Next, `CC(C)n1c(=O)n(C(=O)N[C@H]2C[C@H]3CC[C@@H](C2)N3C)c2ccccc21` (10 µM): 0.0156; `C=CCNC1=C2C[C@@H](C)C[C@H](OC)[C@H](O)[C@@H](C)/C=C(\C)[C@H](OC(N)=O)[C@@H](OC)/C=C\C=C(/C)C(=O)NC(=CC1=O)C2=O` [tanespimycin] (10 µM): -0.0472; `CN(C)c1nc(N(C)C)nc(N(C)C)n1` [altretamine] (10 µM): -0.171. `c1cn2cc(-c3ccc4cn[nH]c4c3)nc(Nc3ccc(N4CCOCC4)cc3)c2n1` (10 µM) came in with a morphology score of 0.194. In the case of `CCc1cnc(N2CCC(c3nc(COc4ccc(-n5cnnn5)cc4)cs3)CC2)nc1` (10 µM), the morphology score came out at 0.0438. Then `Cc1cc(O)c(-c2ccc([C@@H](C)CN)cc2)c2c1[nH]c(=O)c1sccc12` (0.833333 µM), with -0.046; and `CN(C)CC/C=C1/c2ccccc2Sc2ccc(Cl)cc21` [chlorprothixene] (10 µM), with 0.434. Then `CC1(C)CCC[C@]2(C)[C@H]3CC(=O)O[C@]3(C)CC[C@@H]12` [Sclareolide (Norambreinolide)] (10 µM), with 0.184.

`CCCc1c2oc(C(=O)O)cc(=O)c2cc2c(=O)cc(C(=O)O)n(CC)c12` [nedocromil] (10 µM) displayed a morphology score of -0.0269. Then `CC[N+](CC)(CCNC(=O)C(=O)NCC[N+](CC)(CC)Cc1ccccc1Cl)Cc1ccccc1Cl` [ambenonium] (10 µM), with 0.131. For the compound `C[C@@H]1COCCN1c1cc(=O)n2c(n1)N(Cc1cncc(Cl)c1)[C@H](C(F)(F)F)CC2` (0.833333 µM), the morphology score amounted to 0.55.

Consider `CCN1CCCC1CNC(=O)c1cc(S(=O)(=O)CC)c(N)cc1OC` (stereo not given) [amisulpride] (10 µM), for which the morphology score stood at 0.114. `CCCCn1c(-c2ccccc2)nc(-c2ccccc2)c1CN(Cc1ccc2c(c1)OCO2)Cc1ccc2c(c1)OCO2` (10 µM) came in with a morphology score of 0.139. Next, `CN(CCOc1ccc(C[C@H](Nc2ccccc2C(=O)c2ccccc2)C(=O)O)cc1)c1ccccn1` (10 µM): 0.317; `O=C(O)c1ccccc1Nc1cccc(C(F)(F)F)c1` [flufenamic-acid] (10 µM): 0.156.

On to `CC(C)CCC[C@@H](C)[C@H]1CC[C@H]2[C@@H]3CCC4=CC(=NO)CC[C@]4(C)[C@H]3CC[C@]12C` [olesoxime] (10 µM), for which the morphology score is -0.0917. `CC(C(=O)O)c1ccc(CC2CCCC2=O)cc1` (stereo not given) [loxoprofen] (10 µM): the morphology score was -0.0253. Next, `Oc1ccc2ccccc2c1` [beta-naphthol] (10 µM): -0.0489.

As to `C[C@H](CCC(=O)O)[C@H]1CC[C@H]2[C@@H]3[C@H](O)C[C@@H]4C[C@H](O)CC[C@]4(C)[C@H]3C[C@H](O)[C@]12C` [cholic-acid] (10 µM), the morphology score came to 0.0109. In turn, `CCCCOCCOc1nc(-c2ccc(C(=O)O)c(F)c2)sc1C` (10 µM) returned a morphology score of -0.127. Next, `O=C(c1ccc(OCCN2CCCCC2)cc1)c1c(-c2ccc(O)cc2)sc2cc(O)ccc12` [raloxifene] (0.833333 µM): 0.0812; `CC(C)c1c(NC(=O)Nc2ccc(Cl)cc2)c(=O)n(-c2ccccc2)n1C` (10 µM): 0.0113; `O=C(O[C@H]1C[C@H]2CC[C@@H](C1)[N+]21CCCC1)C(O)(c1ccccc1)c1ccccc1` [trospium] (10 µM): 0.0583.

`COc1ccc(Br)cc1S(=O)(=O)NC(=O)/C=C/c1ccccc1Cc1ccc2ccccc2c1` (10 µM): the morphology score amounted to 0.19. In the case of `CC(C)CNc1nc(-c2cccc3ncccc23)cn2c(-c3ccc(C(=O)NC4CC4)cc3)cnc12` (10 µM), the morphology score was -0.233. In the case of `CS(=O)(=O)n1cc2c(n1)CN([C@H]1CO[C@H](c3cc(F)ccc3F)[C@@H](N)C1)C2` [omarigliptin] (10 µM), the morphology score was 0.198. On to `CN1CCc2c(c3ccccc3n2Cc2ccc(C(=O)NO)cc2)C1` [tubastatin-A] (0.833333 µM), for which the morphology score is 0.115. As to `Cc1cc2nc3c(=O)[nH]c(=O)nc-3n(C)c2cc1C=O` (10 µM), the morphology score came out at 0.102. Next, `Cc1cc(Nc2cc(CN3CCOCC3)c3nc(C)c(Cc4ccc(Cl)cc4F)n3n2)n[nH]1` (0.833333 µM): -0.0116; `Oc1c(I)cc(Cl)c2cccnc12` [clioquinol] (10 µM): 0.127.

The values above are taken from the supplement of paper PMC13380429.
